Source: PubChem BioAssay
An excerpt weighted towards active compounds, which were near 31% of everything screened.
CYP2C9 act = increases human cytochrome P450 2C9 activity; P11712; recombinant CYP2C9, luciferin-H conversion, luminescence; active compounds read high; factor 1 = untreated enzyme, 0 = blocked; activation factor at 5 µM; actives 1.4% (n = 96,000); AID 1024;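 active = activation factor of 2 or more for CYP2C9 at a 5 µM dose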;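 note: 0 = sulfaphenazole-blocked wells and 1 = vehicle-only wells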
CYP2C19 inhib = human CYP2C19 inhibition; P33261; CYP2C19 Supersomes, luciferin-H EGE luminescence, 30 min; inhibition, % at 5 µM; actives 21% (n = 96,000);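 active = CYP2C19 inhibition above a set limit at 5 µM in the primary screen, cut at about 50% in these data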;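 note: plate controls were negative control wells for no effect and 2.5 mM tranylcypromine positive control for full effect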
PLAP activator = human PLAP activation. P05187. purified PLAP enzyme, luminescent substrate read-out; active compounds read high. activation fold at 20 µM. actives 1.2% (n = 96,000). AID 696; in the data active = activation fold above about 2
Target sequence (P05187 whole entry, looked up): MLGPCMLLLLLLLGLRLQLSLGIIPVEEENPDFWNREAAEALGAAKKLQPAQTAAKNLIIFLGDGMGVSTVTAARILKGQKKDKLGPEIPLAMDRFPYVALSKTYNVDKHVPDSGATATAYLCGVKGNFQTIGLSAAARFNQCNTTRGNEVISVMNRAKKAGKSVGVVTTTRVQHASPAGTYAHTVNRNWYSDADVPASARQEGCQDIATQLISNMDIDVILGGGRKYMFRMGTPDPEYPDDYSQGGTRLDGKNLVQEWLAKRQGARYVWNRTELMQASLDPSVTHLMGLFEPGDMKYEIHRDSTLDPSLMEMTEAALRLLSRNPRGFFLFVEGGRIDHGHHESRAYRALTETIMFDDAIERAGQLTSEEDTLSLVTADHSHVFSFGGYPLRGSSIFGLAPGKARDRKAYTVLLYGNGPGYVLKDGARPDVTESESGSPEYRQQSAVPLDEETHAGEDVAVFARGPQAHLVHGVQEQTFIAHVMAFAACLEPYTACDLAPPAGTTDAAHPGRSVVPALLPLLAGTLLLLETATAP
CYP2C19 act = activators of human cytochrome P450 2C19. P33261. recombinant CYP2C19, luciferin-H EGE luminescence; active compounds read high; 0 = fully inhibited enzyme, 1 = untreated enzyme. activation factor at 5 µM. 96,000 tested, under 10 active. AID 1025;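 active = activation factor of at least 2 at 5 µM in the primary screen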;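 note: 0 = wells with 2.5 mM tranylcypromine and 1 = vehicle-only wells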
CYP2C9 inh = inhibitors of human CYP2C9; inhibition, % at 5 µM; CYP2C9 Supersomes, luciferin-H conversion, luminescence; actives 20% (n = 96,000); AID 777; P11712;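 active = blocking of liver enzyme CYP2C9 beyond about 50% at 5 µM, limit read from the data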
Active calls of the source: *.

SMILES	CYP2C9 act	CYP2C19 inhib	PLAP activator	CYP2C19 act	CYP2C9 inh
O=C(N/N=C/c1ccc(O)c(O)c1O)/C(=C/c1ccc([N+](=O)[O-])cc1)NC(=O)c1ccccc1	0.9	15	1.9	0.8	13
O=C(Nc1c2ccccc2nc2ccccc12)C(Cl)(Cl)Cl	0.8	10	1	0.9	23
COc1ccc(OC)c(CNn2c(-c3cccc(C)c3)nc3ccccc3c2=O)c1	0.2	89*	1.8	0.1	80*
O=C(NCc1cccs1)C1CC(=O)N(c2ccc(F)cc2)C1 (configuration not stated)	1.5	59*	0.9	0.4	-50
Cc1cc(C(F)(F)F)nn1Cc1n[nH]c(=S)n1-c1cccc(Cl)c1	1.1	-7	1	1.1	-10
O=c1cc(-c2ccncc2)oc2ccccc12	0.6	86*	0.9	0.1	36
O=c1c2c3nc4ccccc4nc3n(Cc3ccccc3)c2ncn1Cc1ccco1	0.4	14	1.1	0.9	61*
Cc1ccc(C(C(=O)NC(C)(C)C)N(C(=O)c2csnn2)c2ccccc2F)o1 (configuration not stated)	1	7	1	0.9	4
N#Cc1nc(COc2ccc(Cl)cc2)oc1NCc1ccc2c(c1)OCO2	0.2	65*	0.8	0.3	84*
Cc1nn(Cc2c(Cl)cccc2Cl)c(C)c1NC(=O)/C=C/c1cnn(C)c1C	0.8	3	1.5	1	19
CCCS(=O)(=O)N1CCCC(C(=O)NCCCN2CCN(c3ccc(F)cc3)CC2)C1 (configuration not stated)	2.7*	7	1.3	0.9	-169
CSC1=NCCN1C(=O)c1c(-c2ccccc2Cl)noc1C	0.8	71*	1.1	0.3	18
CC(=O)Nc1ccc(S(=O)(=O)Nc2nc3c(s2)CCCC3)cc1	0.6	91*	1.2	0.1	43
C/C(=N\NS(C)(=O)=O)c1ccccc1	1.3	9	0.9	0.9	-27
CC(Oc1ccccc1)C(=O)Nc1ccc(S(=O)(=O)NCC2CCCO2)cc1 (configuration not stated)	0.6	-12	0.9	1.1	45
Cc1c(C(=O)Nc2cccc(Cl)c2)oc2ccc(S(=O)(=O)N3CCC4(CC3)OCCO4)cc12	0.7	-1	1.1	1	30
O=C(NCCCN1CCCC1=O)c1cc(NS(=O)(=O)c2ccc(F)cc2)cc(NS(=O)(=O)c2ccc(F)cc2)c1	0.8	0	1.6	1	22
CCc1ccc(N(CC(=O)O)S(=O)(=O)c2c(C)noc2C)cc1	0.7	-2	1.2	1	25
COCCSc1ccccc1C(=O)NCc1ccc2c(c1)OCO2	0.8	48	1.1	0.5	24
COc1ccc(CCNC(=O)COc2ccc(S(=O)(=O)NC3CCCCC3)cc2Cl)cc1	0.1	64*	1.5	0.4	85*
COc1ccc(S(=O)(=O)NC2CCCC2)cc1Br	2.4*	97*	0.8	0	-135
CCOC(=O)c1cc(-c2ccc(/C=C3/C(=O)NC(=O)C(C#N)=C3C)o2)ccc1Cl	0.3	19	1.3	0.8	71*
CC(NC(=O)C(=O)NN=C1CCCCCCC1)c1ccccc1 (configuration not stated)	1.1	-7	1.4	1.1	-7
CSc1ccc2[nH]c(=O)cc(C)c2c1	0.9	7	1	0.9	12
CCCCC1CCC(C(=O)Nc2ccc(S(=O)(=O)Nc3nccs3)cc2)CC1 (configuration not stated)	0.8	-8	1.3	1.1	22
SMILES	CYP2C9 act	CYP2C19 inhib	PLAP activator	CYP2C19 act	CYP2C9 inh
O=C(NCCc1ccncc1)Nc1cccc(Cl)c1	0	98*	1.1	0	98*
Cc1ccc(S(=O)(=O)C/N=C(/NC(=S)N(c2ccccc2)c2ccccc2)c2ccccc2)cc1	0.3	28	1	0.7	69*
CCCCOc1ccc(C(=O)N2CC(C)OC(C)C2)cc1 (configuration not stated)	1.3	6	1	0.9	-31
O=c1oc(-c2ccc(F)cc2)nc2ccsc12	0.9	13	0.9	0.9	8
O=c1c2[nH]c3ccccc3c2ncn1CCCn1ccnc1	0.3	30	0.9	0.7	72*
COC(=O)c1ccc2c(=O)[nH]c(CN3c4ccccc4CC3C)nc2c1 (configuration not stated)	0.2	22	1.6	0.8	82*
Cc1cc(Cl)c(S(=O)(=O)NCC2CCCO2)cc1OCC(=O)NC1CCCCC1 (configuration not stated)	0.8	22	1	0.8	20
COc1ccc(NS(=O)(=O)c2ccc(S(=O)(=O)N3CCCC3)cc2)cc1	0.3	31	1	0.7	69*
O=C(CSc1nncs1)Nc1ccc2c(c1)OCCO2	1.1	-5	1	1.1	-6
CSC(=NC#N)N1CCN(c2cccc(Cl)c2)CC1	0.7	95*	0.9	0	33
CC(=O)c1ccccc1NS(=O)(=O)c1c(C)nn(-c2ccccc2)c1C	0.5	99*	1	0	51*
O=C(CCS(=O)(=O)Cc1ccccc1)N1CCN(Cc2ccccc2)CC1	0.9	-10	1	1.1	9
CCSc1nnc(C)n1-c1ccc(C(=O)O)cc1	1.2	-10	0.9	1.1	-18
Cc1ccc(NC2=C(N3CCOCC3)C(=O)c3ccccc3C2=O)cc1	0.4	44	1.1	0.6	57*
Cc1ccc(C2CC(=O)N3CN(c4ccc(Br)cc4)CSC3=C2C#N)o1 (configuration not stated)	0	90*	1	0.1	98*
COc1ccccc1NS(=O)(=O)c1ccc2c(c1)n(C)c(=O)n2C	1	72*	1.1	0.3	2
O=C(Cn1nnc(-c2ccccc2Cl)n1)NCc1ccc2c(c1)OCO2	0.1	6	0.9	0.9	94*
Cc1ccc(S(=O)(=O)N(C)c2ccc(OCC(=O)OCc3c(C)noc3C)cc2)cc1	0.2	79*	1.5	0.2	75*
CCOc1ccc(Br)cc1S(=O)(=O)Nc1ccccc1N1CCOCC1	0.4	78*	1.6	0.2	55*
Cc1cc(OCC(=O)N2CCOCC2)ccc1NC(=O)C1CCCCC1	1.1	-4	0.8	1	-10
CC1CCN(c2nc(-c3ccccc3)cc(C(F)(F)F)n2)CC1	1	1	1.1	1	0
CC(=NC1CC1)c1c(-c2ccccc2)[nH]n(-c2nc3ccccc3s2)c1=O	0.7	-6	1	1.1	28
COc1ccc2c(c1)c1c(n2C(C)=O)C(OC(C)=O)=NCC1	1	-2	0.9	1	-4
